# Source: PubChem BioAssay (Tox21)
# Results filed as inconclusive are left out. Unmarked numbers belong to inactive results. The source made the active and inactive calls. Calls come from the whole dose curve; as a rule, active = well fitted activation curve with a large enough effect in the repeat runs; inconclusive = weak or mixed curves; inactive = flat fitted curve, though single readings scatter. Positions of bridges follow the written chain, without caps; N, C: chain ends. Non-standard residues stand in square brackets, D forms with d. Residues, ends and D or L forms follow the SMILES beside them. hArg = N=C(N)NCCCC[C@H](N)C(=O)O; Mpa = O=C(O)CCS
# Assay: A CellTox Green Cytotoxicity Assay to monitor cytotoxicity in HepG2 cells - 8 hour (AID 1224890); note: nearly all actives have a fitted effect of over 45% in size
# Details: CellTox Green fluorescence; series mostly up to 76.8 µM; cytotoxicity increase: at the top concentration
# From the text: National Center for Advancing Translational Sciences [NCATS]
# NIH Chemical Genomics Center [NCGC]
# U.S. Environmental Protection Agency [EPA]
# National Institutes of Environmental Health Sciences [NIEHS]
# National Toxicology Program [NTP]
# Cell-based models are critical for drug discovery. Determining the natural cytotoxic effects resulting from test compounds is an essential research activity. A CellTox Green Cytotoxicity Assay to monitor cytotoxicity in real time of continues cell culture during 40 hours of the compound treatment was used to screen Tox21 10K library compounds in HepG2 cells. CellTox Green Cytotoxicity Assay is a nonlytic, homogeneous, biofluorescent method to measure cytotoxicity in cell culture after experimental manipulation. The assay system uses a proprietary asymmetric cyanine dye that is excluded from viable cells but preferentially stains the dead cell's DNA. […] Viable cells produce no appreciable increases in fluorescence. Therefore, the fluorescence signal produced by the binding interaction with dead cell DNA is proportional to cytotoxicity.
# The mixture of HepG2 cell suspension and reagents were dispensed at 600cells/6 ul/well in 1536-well tissue culture treated black solid bottom plates using a Multidrop dispenser. After the assay plates were incubated at a 37 C/5% CO2 incubator for 5 hours, 23 nL of compounds dissolved in DMSO, positive and negative controls was transferred to the assay plate by a pintool work station. The plates were incubated at 37 C for 40 hours. The fluorescence intensity were measured at 0h, 8h, 16h, 24h, 32h and 40h time points using ViewLux plate reader during compound treatment.
# % is set by controls: 0 for no effect and ±100 for the full control effect; potency is the fitted concentration of half-maximal effect.
Structure (SMILES),cytotoxicity increase,Potency
CCOC(=O)CC1(C)OCC(C)O1 (stereo not given),1.19%,
Cn1nnc2c(C(N)=O)ncn2c1=O,-2.13% [at 35.3 µM],
OCC1(CO)COCOC1,0.119%,
CCCCCCCCCCCCCCCCCC#N,-7.5%,
O=C(CCCCC(=O)Nc1c(I)cc(I)c(C(=O)O)c1I)Nc1c(I)cc(I)c(C(=O)O)c1I,0.416% [at 35.3 µM],
O=C=NCC1CCCC(CN=C=O)C1 (stereo not given),-10.6%,
NCC1(Cc2noc(=O)[nH]2)CCCCC1,-7.14%,
CC(C)NCC(O)c1ccc2ccccc2c1 (stereo not given),-8.43% [at 35.3 µM],
COP(=O)(O)OP(=O)(O)OC,-2.55%,
C/C(=C1\CCOC(=O)S1)N(C=O)Cc1cnc(C)nc1N,-1.81% [at 35.3 µM],
CC(=O)CC(=O)Nc1ccc(C)cc1C,-7.53%,
OCCN1CCOCC1,-1.03%,
CC(C)NC(=O)c1ccc(C=O)cc1,2.13% [at 35.3 µM],
C=CC/C=C/C,2.11%,
Cc1ccc(C)c([N+](=O)[O-])c1,0.577%,
CC1OCCC1=O (stereo not given),-0.861%,
CC(=O)c1cc(C)oc1C,-7.03%,
CO[Si](CCCn1c(=O)n(CCC[Si](OC)(OC)OC)c(=O)n(CCC[Si](OC)(OC)OC)c1=O)(OC)OC,-6.24% [at 35.3 µM],
C=CC(=O)CCCCC,-6.26%,
CC(=O)OC1CCCCC1C(C)(C)C (stereo not given),-10.2%,

Structure (SMILES),cytotoxicity increase,Potency
COC(=O)c1cccc(Cl)c1,0.275%,
CN(C)CCOC(=O)C(c1ccccc1)C1(O)CCCC1 (stereo not given),1.79% [at 35.3 µM],
CC(C)Nc1ccccc1,-2.73%,
C=CC(=O)OCC1CCCO1 (stereo not given),-10.3%,
CC1(C)CC(OC(=O)CCCCCCCCC(=O)OC2CC(C)(C)NC(C)(C)C2)CC(C)(C)N1,-0.141% [at 15.8 µM],
Cc1c(Cl)cccc1Cl,-4.71%,
CCC(C)C(=O)OCCc1ccccc1 (stereo not given),-0.577%,
C[C@@H](O)C(=O)O,4.55%,
CNCCS(=O)(=O)O,3.03%,
CO[C@@]1(NC(=O)Cc2cccs2)C(=O)N2C(C(=O)O)=C(COC(N)=O)CS[C@@H]21,-1.19% [at 35.3 µM],
NC(=O)[C@@H]1CSSCCC(=O)N[C@@H](CCCCN=C(N)N)C(=O)NCC(=O)N[C@@H](CC(=O)O)C(=O)N[C@@H](Cc2c[nH]c3ccccc23)C(=O)N2CCC[C@H]2C(=O)N1 ([Mpa][hArg]GDWPC-NH2; disulfide 1-7),5.72% [at 35.3 µM],
CCCSSCCC,9.82%,
CN(C)CCCO[C@@H]1[C@H]2OC(C)(C)O[C@H]2O[C@@H]1C(O)CO (stereo not given in full),-4.47% [at 35.3 µM],
N#Cc1cscn1,2.43%,
Cc1c(C(=O)c2c[nH]n(C)c2=O)ccc(S(C)(=O)=O)c1C1=NOCC1,-9.9% [at 35.3 µM],
CC1=C(C(=O)O)N2C(=O)[C@@H](NC(=O)[C@H](N)C3=CCC=CC3)[C@H]2SC1,-4.56% [at 35.3 µM],
CC12CCC(C1)C(C)(C)C2O (stereo not given),,1950 nM (active)
CCC(=O)CC,5.59%,
CCCCCCCCCOC(=O)c1ccccc1C(=O)OCCCCCCCCC,-11.4%,
COC(=O)c1cc(Cl)cc(Cl)c1,2.03%,
